The text below walks through data of PubChem BioAssay (NCI).

Test systems include NCI-H322M lung; NCI-H460 lung; HOP-92 NSCLC; NCI-H522 lung; A549/ATCC NSCLC; 786-0 renal; COLO 205 colon; NCI-H226 lung; HOP-62 NSCLC.
Common to all, as to experiment: NCI-60 one-dose screen, 48 h (100 = growth as untreated, 0 = no growth, -100 = all killed)
Settings in all cases: 10 µM

Molecules are shown by their SMILES. The panel holds about 83,000 compounds, 20% with a hit somewhere; the sample as a whole holds those more often.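 In brief: 96-well plates, 48 h treatment, single concentration, percent growth endpoint.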 A number with no mark means an inactive call. Calls of active or inactive are those of the source. The calls were made as follows: active = growth percent below 10; inactive = the rest.

For the compound `Cc1ccc(C(C)C)cc1NC(=O)c1ccccc1O`, the growth in the experiment on NCI-H322M lung is 55%; in the experiment on NCI-H460 lung it was 30.8%; in the experiment on HOP-92 NSCLC it was -4.4% (active); in the experiment with NCI-H522 lung, 20.6%; in the experiment on A549/ATCC NSCLC, 47.8%; in the experiment with 786-0 renal it was 58.8%. For the same compound, the growth with COLO 205 colon was 100%.

As for `CC1(C)CC[C@]23CC[C@]4(C)[C@H](CC[C@@H]5[C@@]6(C)CC[C@H](N)C(C)(C)[C@@H]6CC[C@]54C)[C@H]2[C@H]1OC3=O`, the growth in the experiment with NCI-H226 lung was -90% (active); with NCI-H322M lung, -99.5% (active); in the experiment with HOP-62 NSCLC, -77.2% (active); in the experiment with NCI-H460 lung, -13.9% (active); in the experiment on HOP-92 NSCLC, -65.5% (active); in the experiment with NCI-H522 lung it was -85.5% (active). The growth is -88.9% (active) in the experiment with A549/ATCC NSCLC, -94.8% (active) in the experiment with 786-0 renal and -69.5% (active) in the experiment with COLO 205 colon.

As for `COc1ccc2[nH]c(=O)c(CSc3ccc(Nc4nccc(-c5ccc(Cl)cc5)n4)cc3)cc2c1`, the growth in the experiment on NCI-H226 lung was 38.8%; with NCI-H322M lung, 95.7%; in the experiment on HOP-62 NSCLC, 104%; with NCI-H460 lung, 112%; in the experiment on HOP-92 NSCLC it was 93.2%; in the experiment with NCI-H522 lung, 86.7%. Also, the growth with A549/ATCC NSCLC was 98.1%; with 786-0 renal it was 109%; in the experiment with COLO 205 colon, 108%.

For `Cc1ccc(-c2cc(-c3cc4ccccc4nc3Cl)[nH]c(=S)n2)cc1`, the growth in the experiment on NCI-H226 lung was 74.2%; in the experiment with NCI-H322M lung it was 81.7%; in the experiment with HOP-62 NSCLC, 90.1%; in the experiment with NCI-H460 lung, 83.3%; in the experiment with HOP-92 NSCLC, 44.7%; in the experiment on NCI-H522 lung, 37.8%. Also, the growth with A549/ATCC NSCLC is 85.5%; in the experiment on 786-0 renal, 74.3%; in the experiment on COLO 205 colon, 89.5%.

Turning to `Cc1ccc(CSc2nc(Cl)c(C#N)c(-c3ccc(F)cc3)n2)cc1`, the growth in the experiment on NCI-H322M lung was 86.7%; with HOP-62 NSCLC it was 96.4%; in the experiment on NCI-H460 lung it was 86.5%; in the experiment with HOP-92 NSCLC, 54.6%; in the experiment on NCI-H522 lung, 62.5%; in the experiment with A549/ATCC NSCLC, 66.5%. Also, the growth with 786-0 renal was 78.7%; with COLO 205 colon, 77.3%.

`CN1CCN(c2ccc(Nc3nc(N4CCN(S(=O)(=O)c5ccc(F)cc5)CC4)c4sccc4n3)cc2)CC1`: the growth with NCI-H226 lung is -74.7% (active); in the experiment with HOP-62 NSCLC it was -49.6% (active); with NCI-H460 lung it was -73% (active); in the experiment on HOP-92 NSCLC, -66.3% (active); with NCI-H522 lung, -86.4% (active); in the experiment on A549/ATCC NSCLC it was -48.9% (active). For the same compound, the growth was -72.6% (active) in the experiment on 786-0 renal and -79.9% (active) in the experiment with COLO 205 colon.

As to `CCCS(=O)(=O)c1oc(-c2ccc(F)cc2)nc1S(=O)(=O)c1ccc(F)cc1`, the growth is 64.7% with NCI-H226 lung; 89.8% in the experiment on NCI-H322M lung; 84% in the experiment with HOP-62 NSCLC; 61.7% with NCI-H460 lung; -80.6% (active) with HOP-92 NSCLC; -92.9% (active) with NCI-H522 lung. Also, the growth in the experiment on A549/ATCC NSCLC was 82.5%; in the experiment on 786-0 renal, -52.2% (active); in the experiment on COLO 205 colon it was -92.1% (active).

Consider `COc1ccc(/C=C/C(=O)c2ccc(N3CCN(C)CC3)cc2)c(C(F)(F)F)c1`, for which the growth with NCI-H226 lung was 46.4%; in the experiment on NCI-H322M lung, 76.5%; with HOP-62 NSCLC it was 79.6%; with NCI-H460 lung, 11.2%; in the experiment with HOP-92 NSCLC, 46.8%; in the experiment with NCI-H522 lung, 52.8%. Besides, the growth in the experiment on A549/ATCC NSCLC is 48.4%; in the experiment on 786-0 renal, 41.6%; with COLO 205 colon, -64.6% (active).

As to `CC1(C)CC[C@]2(C(=O)Nc3ccccc3)CC[C@]3(C)C(=CC[C@@H]4[C@@]5(C)CC[C@H](N)C(C)(C)[C@@H]5CC[C@]43C)[C@H]2C1`, the growth with NCI-H226 lung is 88.3%; with NCI-H322M lung it was 105%; in the experiment on HOP-62 NSCLC it was 103%; in the experiment on NCI-H460 lung it was -30.2% (active); in the experiment on HOP-92 NSCLC, 70.2%; in the experiment with NCI-H522 lung, 82.9%. Further, the figures for the growth in the experiment with 786-0 renal and in the experiment with COLO 205 colon were 65.3% and -36.4% (active), respectively.

`Cc1ccc(/C(CSc2nnc(-c3c[nH]c4ccccc34)n2-c2ccccc2)=N/O)cc1`: the growth with NCI-H226 lung is -41.1% (active); in the experiment on NCI-H322M lung, -42.4% (active); in the experiment with HOP-62 NSCLC, -56.6% (active); with NCI-H460 lung, 1.99% (active); in the experiment with HOP-92 NSCLC, -5.5% (active); in the experiment on NCI-H522 lung, 23.8%. For the same compound, the growth in the experiment with A549/ATCC NSCLC is 18.4%; in the experiment on 786-0 renal it was 2.17% (active); in the experiment with COLO 205 colon, 12.4%.

In the case of `O=C(CNc1nc(-c2ccccc2)cs1)Nc1cccc(Cl)c1`, the growth in the experiment on NCI-H226 lung was 44.8%; in the experiment on NCI-H322M lung, 62.3%; with HOP-62 NSCLC, 46.6%; in the experiment on NCI-H460 lung it was 44.8%; with HOP-92 NSCLC it was -5.42% (active); in the experiment with NCI-H522 lung, 4.23% (active). Moreover, the growth in the experiment on A549/ATCC NSCLC was 38.7%; with 786-0 renal it was 54.6%; in the experiment on COLO 205 colon it was 40.3%.

In the case of `O=c1[nH]c2ccccc2cc1CSc1ccc(Nc2nccc(-c3ccc4c(c3)OCO4)n2)cc1`, the growth with NCI-H226 lung is 74%; in the experiment on NCI-H322M lung it was 97.7%; in the experiment on HOP-62 NSCLC it was 84%; in the experiment on NCI-H460 lung it was 83.1%; in the experiment with HOP-92 NSCLC, 78.6%; in the experiment on NCI-H522 lung it was 96.9%. Further, the growth was 76.7% with A549/ATCC NSCLC, 84.7% with 786-0 renal and 71.6% with COLO 205 colon.

As to `COc1ccsc1/C=N/NC(=O)c1[nH]c2ccc(Br)cc2c1-c1ccccc1`, the growth is 26.3% in the experiment with HOP-62 NSCLC; 0.114% (active) in the experiment with NCI-H460 lung; -5.64% (active) in the experiment on HOP-92 NSCLC; -34.4% (active) with NCI-H522 lung; 1.8% (active) with 786-0 renal; -32.4% (active) in the experiment on COLO 205 colon.

As for `O=C(CNc1nc(-c2ccccc2)cs1)Nc1ccc([N+](=O)[O-])cc1`, the growth in the experiment with NCI-H226 lung was 29.4%; in the experiment with NCI-H322M lung it was 6.59% (active); with HOP-62 NSCLC, 33.3%; in the experiment on NCI-H460 lung it was 35%; with HOP-92 NSCLC it was 42.8%; with NCI-H522 lung it was -74.6% (active). The growth in the experiment with A549/ATCC NSCLC is 42.8%; in the experiment with 786-0 renal, 16%; with COLO 205 colon it was -83.3% (active).

Turning to `O=C1NC(=NC23CC4CC(CC(C4)C2)C3)N/C1=C\c1ccc2ncccc2n1`, the growth with NCI-H226 lung is -15.6% (active); in the experiment with NCI-H322M lung, -10.2% (active); in the experiment on HOP-62 NSCLC, -5.42% (active); with NCI-H460 lung, -8.97% (active); in the experiment on HOP-92 NSCLC it was -14.6% (active); with NCI-H522 lung, -20.6% (active). The growth in the experiment on A549/ATCC NSCLC is 2.65% (active); in the experiment with 786-0 renal, 2.78% (active); with COLO 205 colon, -19.3% (active).
